From PubChem BioAssay (NCI)
About 79,000 compounds went through this panel and 15% of them were active in at least one assay; those are over-represented in the sample as a whole. Active and inactive are the calls of the source. Rule as the data show it: active = growth inhibition above about 70%; inactive = the rest.

Assays:
[1] = NCI Yeast Anticancer Drug Screen. Data for the rad52 strain (AID 147);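 also: 0% = growth of vehicle-treated control cultures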; conditions: S. cerevisiae rad52 mutant growth inhibition, hits give high values
How it was run: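 Growth of repair-deficient yeast cells was compared between compound-treated and vehicle-treated cultures to give percent inhibition.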

[2] = NCI Yeast Anticancer Drug Screen. Data for the wt1 strain (AID 149);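 also: 0% = growth of vehicle-treated wt1 cultures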; conditions: S. cerevisiae wt1 strain (SPY 50644) growth inhibition, hits give high values
How it was run: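 Measured: growth of wt1 yeast under compound versus vehicle treatment, reported as inhibition.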

[3] = NCI Yeast Anticancer Drug Screen. Data for the rad50EPP+ strain (AID 151);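 also: 0% = growth of vehicle-treated control cultures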; conditions: S. cerevisiae rad50 mutant strain, hits give high values
How it was run: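 Measured: growth inhibition of rad50EPP+ yeast. Reference: vehicle-treated controls. Screen uses strains with defined genetic alterations in DNA damage repair or cell cycle control.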

[4] = NCI Yeast Anticancer Drug Screen. Data for the mgt1 strain (AID 153); conditions: S. cerevisiae mgt1 mutant growth inhibition, hits give high values
How it was run: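 Compounds were applied to mgt1 mutant yeast, and growth was then compared against vehicle-treated control cultures to give percent inhibition.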

[5] = NCI Yeast Anticancer Drug Screen. Data for the rad50 strain (AID 155);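 also: 0% = growth of vehicle-only cultures of the same strain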; conditions: S. cerevisiae rad50 strain growth inhibition, hits give high values
How it was run: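 Growth of the mutant yeast was measured after compound exposure and referenced to vehicle-treated cultures.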

[6] = NCI Yeast Anticancer Drug Screen. Data for the mec2-1 strain (AID 157); conditions: S. cerevisiae mec2-1 strain, hits give high values
How it was run: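 Compounds were applied to mec2-1 yeast cells. Their growth was then compared with that of vehicle-treated cultures to give growth inhibition.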

[7] = NCI Yeast Anticancer Drug Screen. Data for the rad14 strain (AID 159);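 also: 0% = growth of vehicle-treated control cultures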; conditions: S. cerevisiae rad14 strain growth inhibition, hits give high values
How it was run: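 Here, inhibition of yeast growth was measured after compound exposure, using a strain with a genetic defect in DNA damage repair and vehicle-treated cultures as the reference.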

[8] = NCI Yeast Anticancer Drug Screen. Data for the sgs1 mgt1 strain (AID 161);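 also: 0% = growth of cultures given vehicle only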; conditions: S. cerevisiae sgs1 mgt1 strain, hits give high values
How it was run: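 Compounds are added to genetically altered yeast, and growth is compared with cultures given vehicle alone to give percent inhibition.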

[9] = NCI Yeast Anticancer Drug Screen. Data for the CLN2oe strain (AID 163);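 also: 0% = growth of vehicle-only control cultures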; conditions: S. cerevisiae CLN2oe strain, hits give high values
How it was run: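 Cells of an engineered yeast line with disturbed cell-cycle regulation are treated with compound. Inhibition of growth is then calculated relative to the vehicle-treated reference.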

[10] = NCI Yeast Anticancer Drug Screen. Data for the cln2 rad14 strain (AID 165);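 also: 0% = growth equal to vehicle treated cultures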; conditions: S. cerevisiae cln2 rad14 strain, hits give high values
How it was run: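 Strain: cln2 rad14 yeast, altered in cell cycle control and DNA damage repair. Read-out: growth inhibition vs vehicle.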

[11] = NCI Yeast Anticancer Drug Screen. Data for the bub3 strain (AID 167); conditions: S. cerevisiae bub3 mutant strain, hits give high values
How it was run: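 Whole-cell yeast assay. The mutant strain was incubated with compounds, and growth inhibition was determined by comparison with vehicle-treated cells.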

[12] = NCI Yeast Anticancer Drug Screen. Data for the wt2 strain (AID 169);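 also: 0% = growth of vehicle-treated yeast cultures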; conditions: S. cerevisiae wt2 strain growth inhibition, hits give high values
How it was run: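 Growth of compound-treated yeast is measured and expressed as inhibition relative to vehicle-only controls.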

[13] = NCI Yeast Anticancer Drug Screen. Data for the mlh1 strain (AID 171);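 also: 0% = growth of vehicle-treated control cultures of the same strain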; conditions: S. cerevisiae mlh1 strain growth inhibition, hits give high values
How it was run: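 Test agents were incubated with yeast bearing a defined DNA damage repair or cell cycle control alteration; values are growth inhibition normalised to vehicle-treated cultures.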

[14] = NCI Yeast Anticancer Drug Screen. Data for the sgs1 strain (AID 173);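 also: 0% = growth of vehicle-only control cultures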; conditions: S. cerevisiae sgs1 mutant, hits give high values
How it was run: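 Strain with an altered DNA repair or cell cycle pathway exposed to compound. Growth then measured. Value = inhibition versus vehicle control.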

[15] = NCI Yeast Anticancer Drug Screen. Data for the mlh1 rad18 strain (AID 175); conditions: S. cerevisiae mlh1 rad18 strain growth inhibition, hits give high values
How it was run: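 A repair-deficient yeast strain is exposed to test compound, and growth is scored relative to vehicle-treated controls.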

[16] = NCI Yeast Anticancer Drug Screen. Data for the rad18 strain (AID 177); conditions: S. cerevisiae rad18 mutant growth inhibition, hits give high values
How it was run: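 DNA-repair-defective yeast; compound treatment; growth inhibition scored against vehicle.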

[17] = at 5.0 µM (retest, dose inferred, filed as 0.5)
[18] = at 50.0 µM (retest, dose inferred, filed as 5.0)

Measured: growth inhibition

S=C(S)NCC1CCC(CNC(=S)S)CC1 (stereo unspecified)
inactive: [1]; at 1.2 µM -10% | [1]; at 3.7 µM -12% | [1]; at 11.0 µM -12% | [1]; at 33.0 µM 20% | [2]; at 1.2 µM -11% | [2]; at 3.7 µM -5% | [2]; at 11.0 µM -5% | [2]; at 33.0 µM 20% | [3]; at 1.2 µM -3% | [3]; at 3.7 µM 3% | [3]; at 11.0 µM 24% | [3]; at 33.0 µM 41% | [4]; at 1.2 µM -8% | [4]; at 3.7 µM 0% | [4]; at 11.0 µM 5% | [4]; at 33.0 µM 18% | [5]; at 1.2 µM 8% | [5]; at 3.7 µM 3% | [5]; [17] 31% | [5]; at 11.0 µM -4% | [5]; at 33.0 µM 22% | [5]; at 50.0 µM 67% | [6]; at 1.2 µM -9% | [6]; at 3.7 µM -2% | [6]; [17] 64% | [6]; at 11.0 µM 5% | [6]; at 33.0 µM 43% | [6]; at 50.0 µM 59.1% | [7]; at 1.2 µM 13% | [7]; at 3.7 µM 19% | [7]; at 11.0 µM 13% | [7]; at 33.0 µM 27% | [8]; [17] -13% | [8]; [18] 61% | [9]; at 1.2 µM 0% | [9]; at 3.7 µM 12% | [9]; at 11.0 µM 13% | [9]; at 33.0 µM 18% | [10]; [17] -7% | [10]; [18] 46% | [11]; at 1.2 µM 16% | [11]; at 3.7 µM -10% | [11]; [17] 19% | [11]; at 11.0 µM 19% | [11]; at 33.0 µM 63% | [12]; at 1.2 µM -15% | [12]; at 3.7 µM -20% | [12]; at 11.0 µM -13% | [12]; at 33.0 µM 28% | [13]; at 1.2 µM -4% | [13]; at 3.7 µM 15% | [13]; at 11.0 µM 5% | [13]; at 33.0 µM 32% | [14]; at 1.2 µM -3% | [14]; at 3.7 µM 14% | [14]; at 11.0 µM 16% | [14]; at 33.0 µM 48% | [15]; [17] 44% | [15]; at 50.0 µM 43.5% | [16]; at 1.2 µM 2% | [16]; at 3.7 µM 6% | [16]; at 11.0 µM 16% | [16]; at 33.0 µM 18%
active: [1]; at 100.0 µM 81% | [2]; at 100.0 µM 77% | [3]; at 100.0 µM 81% | [4]; at 100.0 µM 89% | [5]; [18] 98% | [5]; at 100.0 µM 83% | [6]; [18] 98% | [6]; at 100.0 µM 94% | [7]; at 100.0 µM 92% | [9]; at 100.0 µM 70% | [11]; [18] 77% | [11]; at 100.0 µM 93% | [12]; at 100.0 µM 83% | [13]; at 100.0 µM 71% | [14]; at 100.0 µM 87% | [15]; [18] 99% | [16]; at 100.0 µM 78%

S=P(N1CC1)(N1CC1)N1CC1
inactive: [1]; at 1.2 µM -1% | [1]; at 3.7 µM 2% | [1]; at 11.0 µM 3% | [1]; at 33.0 µM 4% | [1]; at 100.0 µM 16% | [2]; at 1.2 µM -3% | [2]; at 3.7 µM -3% | [2]; at 11.0 µM -2% | [2]; at 33.0 µM -2% | [2]; at 100.0 µM -22% | [3]; at 1.2 µM -4% | [3]; at 3.7 µM -5% | [3]; at 11.0 µM -4% | [3]; at 33.0 µM 7% | [3]; at 100.0 µM 34% | [4]; at 1.2 µM -5% | [4]; at 3.7 µM -2% | [4]; at 11.0 µM -1% | [4]; at 33.0 µM -1% | [4]; at 100.0 µM -1% | [5]; at 1.2 µM -3% | [5]; at 3.7 µM 0% | [5]; at 11.0 µM 4% | [5]; at 33.0 µM 6% | [5]; at 50.0 µM 28.6% | [5]; at 100.0 µM 23% | [6]; at 1.2 µM -5% | [6]; at 3.7 µM -3% | [6]; at 11.0 µM -1% | [6]; at 33.0 µM -2% | [6]; at 50.0 µM -0.7% | [6]; at 100.0 µM 5% | [7]; at 1.2 µM 0% | [7]; at 3.7 µM 3% | [7]; at 11.0 µM 5% | [7]; at 33.0 µM 9% | [7]; at 100.0 µM 20% | [8]; at 50.0 µM 30.1% | [9]; at 1.2 µM -4% | [9]; at 3.7 µM 0% | [9]; at 11.0 µM -6% | [9]; at 33.0 µM -10% | [9]; at 100.0 µM -3% | [10]; at 50.0 µM 6.4% | [11]; at 1.2 µM -3% | [11]; at 3.7 µM -2% | [11]; at 11.0 µM 0% | [11]; at 33.0 µM -6% | [11]; at 50.0 µM 13.8% | [11]; at 100.0 µM -11% | [12]; at 1.2 µM -1% | [12]; at 3.7 µM -2% | [12]; at 11.0 µM -2% | [12]; at 33.0 µM -17% | [12]; at 100.0 µM 2% | [13]; at 1.2 µM 0% | [13]; at 3.7 µM -1% | [13]; at 11.0 µM -2% | [13]; at 33.0 µM 1% | [13]; at 100.0 µM 7% | [14]; at 1.2 µM -2% | [14]; at 3.7 µM -4% | [14]; at 11.0 µM -2% | [14]; at 33.0 µM 3% | [14]; at 100.0 µM 20% | [15]; at 50.0 µM -2.75% | [16]; at 1.2 µM -3% | [16]; at 3.7 µM -1% | [16]; at 11.0 µM 6% | [16]; at 33.0 µM 24%
active: [16]; at 100.0 µM 78%

C=C1N(C)c2ccc(Cl)cc2C1(C)C
active: [1]; at 100.0 µM 94% | [2]; at 100.0 µM 92% | [4]; at 100.0 µM 97% | [5]; [18] 99% | [5]; at 50.0 µM 88.9% | [5]; at 100.0 µM 94%
inactive: [1]; at 1.2 µM -26% | [1]; at 3.7 µM -25% | [1]; at 11.0 µM -38% | [1]; at 33.0 µM -7% | [2]; at 1.2 µM -37% | [2]; at 3.7 µM -28% | [2]; at 11.0 µM -30% | [2]; at 33.0 µM -21% | [3]; at 1.2 µM -5% | [3]; at 3.7 µM -7% | [3]; at 11.0 µM -23% | [3]; at 33.0 µM -18% | [3]; at 100.0 µM -6% | [4]; at 1.2 µM -23% | [4]; at 3.7 µM 0% | [4]; at 11.0 µM 0% | [4]; at 33.0 µM 29% | [5]; at 1.2 µM 4% | [5]; at 3.7 µM -22% | [5]; [17] 68% | [5]; at 11.0 µM -26% | [5]; at 33.0 µM 20% | [6]; at 1.2 µM -3% | [6]; at 3.7 µM 4%
